Among the test systems are HCT-15 colon; HT29 colon; SNB-75 CNS; SNB-19 CNS; U251 CNS; PC-3 prostate; SK-MEL-5 melanoma; UACC-62 melanoma; LOX IMVI melanoma; SK-MEL-28 melanoma; SK-MEL-2 melanoma; UO-31 renal; TK-10 renal; ACHN renal; CAKI-1 renal; A498 renal; CCRF-CEM leukemia; MOLT-4 leukemia; SN12C renal; EKVX NSCLC.
Common to all, as to experiment: NCI-60 one-dose screen, 48 h (100 = growth as untreated, 0 = no growth, -100 = all killed)
Settings in all cases: 10 µM unless noted

Molecules are shown by their SMILES. About 83,000 compounds went through this panel and 20% of them were active in at least one assay; those are over-represented in the sample as a whole.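 In brief: 96-well plates, 48 h treatment, single concentration, percent growth endpoint.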 A number with no mark means an inactive call. The source made the active and inactive calls. How the source made its calls: active means growth percent below 10; inactive means the rest.

With `COC(=O)CNC(=O)c1cccc(-c2cc(=O)c3c(OC)c(OC)c(OC)cc3o2)c1`, the growth with HCT-15 colon is 96%; in the assay on HT29 colon it was 110%; in the assay on SNB-75 CNS, 99.5%; in the assay on SNB-19 CNS it was 92.6%; with U251 CNS, 106%; in the assay on PC-3 prostate it was 95.6%. In addition, the growth with SK-MEL-5 melanoma is 98.6%; with UACC-62 melanoma, 90.2%; in the assay with LOX IMVI melanoma, 97.5%; in the assay with SK-MEL-28 melanoma, 106%; with SK-MEL-2 melanoma, 105%; in the assay with UO-31 renal, 86.1%. Besides, the growth in the assay with TK-10 renal was 109%; with ACHN renal, 98.9%; in the assay with CAKI-1 renal, 102%; with A498 renal, 90.8%; in the assay on CCRF-CEM leukemia, 91.3%; with MOLT-4 leukemia, 99.5%.

Regarding `O=C(N/N=C\c1ccc([N+](=O)[O-])cc1)c1ccc2nc(-c3ccc(Br)cc3)[nH]c2c1`, the growth in the assay with HCT-15 colon was 14.8%; in the assay with HT29 colon, -0.826% (active); in the assay with SNB-75 CNS, 56.4%; in the assay with SNB-19 CNS it was 41.6%; in the assay on U251 CNS it was 4.44% (active); with PC-3 prostate, 25%. Also, the growth in the assay on SK-MEL-5 melanoma was 2.52% (active); in the assay with UACC-62 melanoma, 31.4%; with LOX IMVI melanoma, -52.9% (active); with SK-MEL-28 melanoma, 36.8%; in the assay with SK-MEL-2 melanoma, 51.9%; in the assay on SN12C renal, 16.9%. Also, the growth was 41.6% with UO-31 renal; 64.6% in the assay with TK-10 renal; 34.1% in the assay on ACHN renal; 34.8% in the assay on CAKI-1 renal; 21.4% in the assay on A498 renal; 10.6% with CCRF-CEM leukemia. The growth in the assay with MOLT-4 leukemia was 5.71% (active).

Take `O=S(=O)(NCCCNc1nccc(-c2[nH]c(-c3ccccc3)nc2-c2ccc(F)c(O)c2)n1)c1ccccc1`: the growth in the assay with HCT-15 colon was 101%; in the assay with HT29 colon, 98.1%; with SNB-75 CNS, 79.5%; with SNB-19 CNS, 110%; in the assay with U251 CNS, 114%; in the assay with PC-3 prostate, 88.2%. Further, the growth in the assay with SK-MEL-5 melanoma was 59.9%; in the assay on UACC-62 melanoma it was 19.6%; with LOX IMVI melanoma, 83.7%; with SK-MEL-28 melanoma it was 33.8%; with SK-MEL-2 melanoma, 31.6%; in the assay with SN12C renal, 107%. Besides, the growth in the assay on UO-31 renal was 144%; in the assay on TK-10 renal it was 154%; with ACHN renal, 95.4%; in the assay on CAKI-1 renal, 105%; in the assay with A498 renal it was 114%; in the assay on CCRF-CEM leukemia, 47.9%. Moreover, the growth in the assay with MOLT-4 leukemia is 51.3%.

As for `C/C(=C(/C)C1CC1CCNC1CCC(NC(=O)OC(C)(C)C)CC1)c1ccccc1` (stereo not given), the growth is 42.6% with HCT-15 colon; 11.9% in the assay with HT29 colon; 60.1% in the assay on SNB-75 CNS; 91.3% with SNB-19 CNS; 61.3% with U251 CNS; 63.8% in the assay on PC-3 prostate. The growth in the assay on SK-MEL-5 melanoma is 45.7%; in the assay with UACC-62 melanoma it was 83.1%; in the assay on LOX IMVI melanoma it was 10.2%; in the assay with SK-MEL-28 melanoma, 35.5%; in the assay with SK-MEL-2 melanoma it was 95.9%; in the assay on SN12C renal, 76.2%. For the same compound, the growth in the assay with UO-31 renal was 63.8%; with TK-10 renal it was 108%; in the assay on ACHN renal, 87.1%; in the assay on CAKI-1 renal, 53.6%; in the assay on CCRF-CEM leukemia, 54%; in the assay with MOLT-4 leukemia, 61.9%.

On to `N#CC1=C2NCCCNc3oc(nc3C#N)Cc3ccccc3CC(=N1)O2`, for which the growth with HCT-15 colon was 74.8%; in the assay with HT29 colon, 102%; in the assay on SNB-75 CNS, 92%; in the assay on SNB-19 CNS, 93.2%; in the assay with U251 CNS, 96.1%; in the assay with PC-3 prostate, 91.9%. For the same compound, the growth with SK-MEL-5 melanoma was 99.1%; in the assay with UACC-62 melanoma it was 87.5%; in the assay with LOX IMVI melanoma, 8.01% (active); in the assay with SK-MEL-28 melanoma, 102%; in the assay with SK-MEL-2 melanoma, 93.9%; in the assay on SN12C renal, 105%. Besides, the growth with UO-31 renal is 72.9%; in the assay with TK-10 renal, 106%; with ACHN renal, 87.4%; in the assay with CAKI-1 renal, 77.3%; in the assay on A498 renal it was 95.5%; in the assay on CCRF-CEM leukemia, 30.4%. Also, the growth in the assay with MOLT-4 leukemia is 84.1%.

As to `NS(=O)(=O)c1ccc(Nc2nc(Nc3ccccc3)nc(N3N=C(c4ccc(Cl)cc4)CC3c3ccc(Cl)cc3)n2)cc1` (stereo not given), the growth in the assay on HCT-15 colon was 36.6%; with HT29 colon it was 9.63% (active); in the assay with SNB-75 CNS, 68%; in the assay with SNB-19 CNS, 61.1%; with U251 CNS it was 61.3%; with PC-3 prostate, 43%. Besides, the growth in the assay with SK-MEL-5 melanoma was 51.9%; in the assay with UACC-62 melanoma, 97.6%; in the assay on LOX IMVI melanoma it was 12.6%; with SK-MEL-28 melanoma it was 47.1%; with SK-MEL-2 melanoma, 65.6%; with SN12C renal, 40.2%. Also, the growth is 48.9% with UO-31 renal; 89.3% with TK-10 renal; 32.6% with ACHN renal; 42.7% with CAKI-1 renal; 55.8% in the assay with A498 renal; 14.2% with CCRF-CEM leukemia. Moreover, the growth with MOLT-4 leukemia is 17.3%.

`O=C(/C=C/c1cccc(C(F)(F)F)c1)Nc1cccc(C(F)(F)F)c1`: the growth with HCT-15 colon is 14.9%; in the assay with HT29 colon, 51.5%; in the assay with SNB-75 CNS, 97.5%; with SNB-19 CNS, 81.9%; in the assay with U251 CNS, 26.9%; in the assay with PC-3 prostate, 18.9%. The growth in the assay on SK-MEL-5 melanoma was 89.1%; in the assay with UACC-62 melanoma it was 84.5%; in the assay on LOX IMVI melanoma, 28.4%; in the assay with SK-MEL-28 melanoma, 65.4%; in the assay on SK-MEL-2 melanoma it was 76.8%; in the assay with SN12C renal it was 83.1%. Besides, the growth in the assay with UO-31 renal is 47.7%; with TK-10 renal, 53.5%; with ACHN renal it was 70.1%; in the assay on CAKI-1 renal, 34.1%; in the assay on A498 renal, 54.3%; with CCRF-CEM leukemia, 31.7%. The growth in the assay with MOLT-4 leukemia was 35.8%.

Consider `CCn1c2ccc(/C=N/N(C)S(=O)(=O)CCN(C)C)cc2c2cc(/C=N/N(C)S(=O)(=O)CCN(C)C)ccc21`, for which the growth in the assay on HCT-15 colon was 26.2%; with HT29 colon it was 44.8%; with SNB-75 CNS, 87.1%; in the assay with SNB-19 CNS, 85.8%; in the assay with U251 CNS, 64.8%; in the assay on PC-3 prostate it was 85.8%. Moreover, the growth was 62.4% with SK-MEL-5 melanoma; 81.7% in the assay on UACC-62 melanoma; -15.3% (active) in the assay with LOX IMVI melanoma; 87.9% with SK-MEL-28 melanoma; 107% in the assay on SK-MEL-2 melanoma; 94.7% in the assay with EKVX NSCLC. For the same compound, the growth was 47.5% with UO-31 renal; 142% in the assay on TK-10 renal; 70.2% in the assay with ACHN renal; 48.1% in the assay with CAKI-1 renal; 85.3% in the assay with A498 renal; 19.4% with CCRF-CEM leukemia. Moreover, the growth in the assay with MOLT-4 leukemia was 15.1%.

Source of the values: PubChem BioAssay (NCI).
